# Laboratory results published in PubChem BioAssay (Tox21).
# A number with no mark means an inactive call. Inconclusive results are not listed. Entries that show only a call come without a potency. The source made the active and inactive calls. Unless noted, the call rests on the fitted dose curve; in most records, active means well fitted curve in the direction sought with a large enough effect in the repeat runs; inconclusive means weak or mixed curves; inactive means flat fitted curve, though single readings scatter.
# System: not listed separately
# Test: qHTS assay to test for compound auto fluorescence at 535 nm (green) in HepG2 cell free culture (AID 720686)
# Conditions: Cell-free medium, green autofluorescence 485/535 nm; series mostly up to 91.3 µM
Compound,outcome,"fluorescence, % of fluorescein control"
C=C(C)C(=O)OC,inactive,
CC1=CC[C@H](CC=O)C1(C)C,inactive,
COCCOCCOCCOC,inactive,
COc1ccc(OC)c(NC(=O)CC(C)=O)c1,inactive,
CCCCC(=O)N(C)C,inactive,
CCS(=O)(=O)CCn1c([N+](=O)[O-])cnc1C,,-0.0978% [at 18.6 µM]
CC(Cl)COP(=O)(OCC(C)Cl)OCC(C)Cl (configuration not stated),inactive,
CCCCC/C=C/CC(=O)OC,inactive,
C=C(C)C(=O)OCCCCCCOC(=O)C(=C)C,inactive,
NS(=O)(=O)c1ccc(Cl)c(S(N)(=O)=O)c1,inactive,
CC(C)SCc1ccco1,inactive,
F[Si-2](F)(F)(F)(F)F,inactive,
CCC(O)C(C)(C)C (configuration not stated),inactive,
Cc1ccccc1OCC1CO1 (configuration not stated),inactive,
Cc1nc(C)nc(N2C[C@@H](C)N(c3ccnc([C@@H](C)O)n3)[C@@H](C)C2)n1,inactive,
O=C(O)c1ccccc1C(=O)OCc1ccccc1,inactive,
C=COCCOCCOC=C,inactive,
CCCCCCCCOC(C)=O,inactive,
CCN(Cc1cccc(S(=O)(=O)O)c1)c1ccccc1,inactive,
O=C(CN1CCN(Cc2ccc3c(c2)OCO3)CC1)N1c2ccccc2Sc2ccccc21,inactive,
CC(=O)N(CC(O)CO)c1c(I)c(C(=O)NCC(O)CO)c(I)c(C(=O)NCC(O)CO)c1I (configuration not stated),inactive,
CC1=NN(c2ccc(S(=O)(=O)O)cc2)C(=O)C1N=Nc1ccccc1 (configuration not stated),inactive,
C=CCOCC(CO)(COCC=C)COCC=C,inactive,
C=C[Si](C)(C)O[Si](C)(C)C=C,inactive,
CCCCC[Si](OCC)(OCC)OCC,inactive,
O=C(O)c1ccccc1C(=O)Nc1ccc(S(=O)(=O)Nc2nccs2)cc1,inactive,
Nc1cc(S(=O)(=O)O)ccc1S(=O)(=O)O,inactive,
CCCCOC(=O)C(C)OC(=O)CCC (configuration not stated),inactive,
CC(=O)OC(C(=O)c1ccccc1)c1ccccc1 (configuration not stated),inactive,

# System: not listed separately
# Test: qHTS assay to test for compound auto fluorescence at 460 nm (blue) in HepG2 cells (AID 720687)
# Conditions: autofluorescence 405/460 nm, 1 h; series mostly up to 91.3 µM
# How it was run: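 HepG2 cells in MEM with 10% FBS, attached overnight at 37 C, were exposed to compound or DMSO for 1 hr at 37 C, 5% CO2. Blue fluorescence was read at 405/460 nm, with triamterene as reference fluorophore.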
Compound,outcome,"fluorescence, % of fluorescent control"
O=C(COCCOCCOCC(=O)Nc1c(I)cc(I)c(C(=O)O)c1I)Nc1c(I)cc(I)c(C(=O)O)c1I,inactive,
C=C(C)C(=O)OC,inactive,
CC1=CC[C@H](CC=O)C1(C)C,inactive,
C=C(C)[C@@H]1CC[C@@H](C)C[C@@H]1O,inactive,
COCCOCCOCCOC,inactive,
COc1ccc(OC)c(NC(=O)CC(C)=O)c1,inactive,
CCCCC(=O)N(C)C,inactive,
C1=C\CC/C=C\CC/1,inactive,
CCS(=O)(=O)CCn1c([N+](=O)[O-])cnc1C,,0.0125% [at 18.6 µM]
CC(Cl)COP(=O)(OCC(C)Cl)OCC(C)Cl (configuration not stated),inactive,
CCCCC(C)C(=O)O (configuration not stated),inactive,
CCCCC/C=C/CC(=O)OC,inactive,
C=C(C)C(=O)OCCCCCCOC(=O)C(=C)C,inactive,
NS(=O)(=O)c1ccc(Cl)c(S(N)(=O)=O)c1,inactive,
CC(C)SCc1ccco1,inactive,
F[Si-2](F)(F)(F)(F)F,inactive,
CCC(O)C(C)(C)C (configuration not stated),inactive,
Cc1ccccc1OCC1CO1 (configuration not stated),inactive,

Compound,outcome,"fluorescence, % of fluorescent control"
Cc1nc(C)nc(N2C[C@@H](C)N(c3ccnc([C@@H](C)O)n3)[C@@H](C)C2)n1,inactive,
CC(=O)OC(C)c1ccccc1 (configuration not stated),inactive,
O=C(O)c1ccccc1C(=O)OCc1ccccc1,inactive,
C=COCCOCCOC=C,inactive,
CCCCCCCCOC(C)=O,inactive,
CCN(Cc1cccc(S(=O)(=O)O)c1)c1ccccc1,inactive,
O=C(CN1CCN(Cc2ccc3c(c2)OCO3)CC1)N1c2ccccc2Sc2ccccc21,inactive,
CC(=O)N(CC(O)CO)c1c(I)c(C(=O)NCC(O)CO)c(I)c(C(=O)NCC(O)CO)c1I (configuration not stated),inactive,
CC1=NN(c2ccc(S(=O)(=O)O)cc2)C(=O)C1N=Nc1ccccc1 (configuration not stated),inactive,
C=CCOCC(CO)(COCC=C)COCC=C,inactive,
C=C[Si](C)(C)O[Si](C)(C)C=C,inactive,
CCCCC[Si](OCC)(OCC)OCC,inactive,
O=C(O)c1ccccc1C(=O)Nc1ccc(S(=O)(=O)Nc2nccs2)cc1,inactive,
Nc1cc(S(=O)(=O)O)ccc1S(=O)(=O)O,inactive,
O=CN1CCOCC1,inactive,
CCCCOC(=O)C(C)OC(=O)CCC (configuration not stated),inactive,
CC(=O)OC(C(=O)c1ccccc1)c1ccccc1 (configuration not stated),inactive,

# Target: Glucocorticoid receptor (Homo sapiens) (UniProt P04150)
# Sequence (P04150 whole entry, looked up): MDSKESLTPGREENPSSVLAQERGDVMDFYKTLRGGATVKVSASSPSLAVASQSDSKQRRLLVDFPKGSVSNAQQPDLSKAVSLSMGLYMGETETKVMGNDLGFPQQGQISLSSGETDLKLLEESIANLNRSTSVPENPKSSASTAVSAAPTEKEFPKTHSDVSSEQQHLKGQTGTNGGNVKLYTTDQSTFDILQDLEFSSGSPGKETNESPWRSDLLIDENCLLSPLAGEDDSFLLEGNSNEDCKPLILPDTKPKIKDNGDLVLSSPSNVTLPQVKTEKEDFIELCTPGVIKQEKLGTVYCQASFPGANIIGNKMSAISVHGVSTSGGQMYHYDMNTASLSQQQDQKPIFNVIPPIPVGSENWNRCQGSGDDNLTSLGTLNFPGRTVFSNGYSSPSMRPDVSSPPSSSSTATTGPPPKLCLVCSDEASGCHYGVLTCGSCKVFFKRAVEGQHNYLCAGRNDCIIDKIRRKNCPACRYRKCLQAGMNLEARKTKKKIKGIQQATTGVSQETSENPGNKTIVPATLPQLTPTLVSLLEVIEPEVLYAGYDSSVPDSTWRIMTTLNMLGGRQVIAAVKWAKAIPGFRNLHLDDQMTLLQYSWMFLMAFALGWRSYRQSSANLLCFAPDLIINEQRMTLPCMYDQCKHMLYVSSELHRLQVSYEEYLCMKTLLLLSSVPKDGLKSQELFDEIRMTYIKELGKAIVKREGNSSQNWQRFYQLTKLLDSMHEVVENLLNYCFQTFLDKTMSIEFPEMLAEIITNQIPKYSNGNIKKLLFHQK
# Test: qHTS assay to identify small molecule agonists of the glucocorticoid receptor (GR) signaling pathway (AID 720691; active means well fitted activation curve with a large enough effect in the signal ratio in the repeat runs, not every such curve was filed as active; the % refers to the signal ratio)
# Conditions: GR-bla HeLa, beta-lactamase reporter ratio, 18 h; series mostly up to 62.4 µM
# How it was run: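 HeLa GR-bla reporter line; cells pre-incubated 4 h, compound in DMSO 18 h at 37 C; LiveBLAzer B/G FRET substrate 2 h RT; fluorescence intensity read-out.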
row,Compound,Potency
1,O=C(COCCOCCOCC(=O)Nc1c(I)cc(I)c(C(=O)O)c1I)Nc1c(I)cc(I)c(C(=O)O)c1I,inactive
2,C=C(C)C(=O)OC,inactive
3,CC1=CC[C@H](CC=O)C1(C)C,inactive
4,COCCOCCOCCOC,inactive
5,CCCCC(=O)N(C)C,inactive
6,CC(Cl)COP(=O)(OCC(C)Cl)OCC(C)Cl (configuration not stated),inactive
7,CCCCC/C=C/CC(=O)OC,inactive
8,C=C(C)C(=O)OCCCCCCOC(=O)C(=C)C,inactive
9,NS(=O)(=O)c1ccc(Cl)c(S(N)(=O)=O)c1,inactive
10,F[Si-2](F)(F)(F)(F)F,inactive
11,Cc1ccccc1OCC1CO1 (configuration not stated),inactive
12,Cc1nc(C)nc(N2C[C@@H](C)N(c3ccnc([C@@H](C)O)n3)[C@@H](C)C2)n1,inactive
13,O=C(O)c1ccccc1C(=O)OCc1ccccc1,inactive
14,C=COCCOCCOC=C,inactive
15,CCN(Cc1cccc(S(=O)(=O)O)c1)c1ccccc1,inactive
16,CC1=NN(c2ccc(S(=O)(=O)O)cc2)C(=O)C1N=Nc1ccccc1 (configuration not stated),inactive
17,C=CCOCC(CO)(COCC=C)COCC=C,inactive
18,C=C[Si](C)(C)O[Si](C)(C)C=C,inactive
19,CCCCC[Si](OCC)(OCC)OCC,inactive
20,O=C(O)c1ccccc1C(=O)Nc1ccc(S(=O)(=O)Nc2nccs2)cc1,inactive
21,Nc1cc(S(=O)(=O)O)ccc1S(=O)(=O)O,inactive
22,CCCCOC(=O)C(C)OC(=O)CCC (configuration not stated),inactive
23,CC(=O)OC(C(=O)c1ccccc1)c1ccccc1 (configuration not stated),inactive
